Test results as given in PubChem BioAssay (NCATS).
Values joined by “and” are separate entries in the source; they are usually repeats but may differ in a detail not shown here. Equal values may be shown once. Records with an inconclusive call do not appear. Active and inactive are the calls of the source. Unless noted, calls come from the whole dose curve; as a rule, active = well fitted curve in the direction sought with a large enough effect; inconclusive = small, poorly fitted or top-dose-only effect, or another doubt; inactive = no such curve, though single readings can be large; an effect the other way counts as inactive or inconclusive.

What was measured:
[1] = Cell Viability - SK-N-SH (AID 435; calls by dose curve;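 note: potency is the fitted concentration of half-maximal effect; compound exposure lasted 40 h at 37 °C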); conditions: SK-N-SH neuroblastoma cell viability qHTS
Outline: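 Luminescent ATP signal served as the viability read-out after 40 hours of compound treatment of human neuroblastoma SK-N-SH cells. Concentration-response data, scaled between DMSO and 100 uM tamoxifen, gave AC50 values by standard Hill modeling.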

[2] = Cell Viability - H-4-II-E (AID 543); conditions: H-4-II-E rat hepatoma viability; series mostly up to 92.2 µM; note: % is set by controls: 0 for no effect and ±100 for the full control effect; nearly all actives have a fitted effect of over 35% in size
Outline: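 Here, cytotoxicity is measured in the rat hepatoma line H-4-II-E as loss of intracellular ATP after 40 hr compound treatment, detected by luciferase luminescence.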

[3] = Cell Viability - Renal Proximal Tubule (AID 545); conditions: renal proximal tubule cells viability, primary cells of rat origin; activity change, negative = cytotoxicity: at 91.7 µM (top of the series);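 note: 0% = DMSO only and -100% = 100 µM tamoxifen; nearly all actives have a fitted effect of over 40% in size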
Outline: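 Luminescent ATP signal (CellTiter-Glo) served as the viability read-out after 40 hr compound exposure of freshly isolated rat proximal tubule cells at 37 °C. Concentration-dependent ATP loss was fitted with the Hill equation to give AC50.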

[4] = Cell Viability - LYMP2-001 (AID 921); conditions: LYMP2-001 lymphoblastoid cell viability; series mostly up to 92.2 µM;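 note: cells exposed to compound for 24 h at 37 °C; nearly all actives have a fitted effect of over 70% in size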; note: potency is the fitted concentration of half-maximal effect
Outline: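 Steps: seed 2500 lymphoblastoid cells/well; 5 hr, 37 C; add compound; 24 hr, 37 C; CellTiter-Glo reagent, 30 min room temperature; read luminescence. Concentration-response modeled by Hill equation for AC50.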

[5] = MultiTox-Fluor Cytotoxicity Assay - LYMP1-001 - Live Cells (AID 947); conditions: LYMP1-001 lymphoblastoid cells, live-cell protease fluorescence viability; series mostly up to 92.2 µM;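 note: 0% = DMSO only and full inhibition = tetraoctylammonium bromide control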
[6] = MultiTox-Fluor Cytotoxicity Assay - LYMP1-002 - Dead Cells (AID 960); conditions: LYMP1-002 lymphoblastoid cells, dead-cell protease fluorescence; series mostly up to 46.1 µM;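 note: cells exposed to compound for 16 h at 37 °C; 0% = DMSO and 100% = tetraoctylammonium bromide; nearly all actives have a fitted effect of over 60% in size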
Outline: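 Acute cytotoxicity in a human lymphoblastoid line is scored as rising dead-cell protease signal after 16 hr exposure at 37 C, measured fluorometrically (485/520).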

[7] = Cell Viability - LYMP2-005 (AID 967); conditions: LYMP2-005 lymphoblastoid cell viability; series mostly up to 92.2 µM;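 note: cells exposed to compound for 24 h at 37 °C; plate controls were DMSO only for no effect and 92 µM tetraoctylammonium bromide control for full effect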
Outline: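 Acute cytotoxicity is scored as a concentration-dependent drop in intracellular ATP in human lymphoblastoid LYMP2-005 cells after 24 h compound treatment. ATP is quantified by luciferase luminescence, and AC50 is derived by Hill-equation modelling.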

[8] = Cell Viability - LYMP2-009 (AID 968); conditions: LYMP2-009 lymphoblastoid cell viability; series mostly up to 92.2 µM;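 note: cells exposed to compound for 24 h at 37 °C; 0% = DMSO alone and the full-kill end = tetraoctylammonium bromide at 92 µM; nearly all actives have a fitted effect of over 55% in size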
[9] = Cell Viability - LYMP2-015 (AID 971); conditions: LYMP2-015 lymphoblastoid cell viability; series mostly up to 92.2 µM;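 note: 0% = DMSO only and full effect = 92 µM tetraoctylammonium bromide; nearly all actives have a fitted effect of over 55% in size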
Outline: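 Acute toxicity was scored as a concentration-dependent drop in intracellular ATP in lymphoblastoid cells after 24 hr compound exposure in complete medium. Detection used CellTiter-Glo luciferase luminescence.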

[10] = Cell Viability - LYMP2-017 (AID 972); conditions: LYMP2-017 lymphoblastoid cell viability; series mostly up to 92.2 µM;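 note: cells exposed to compound for 24 hours at 37 °C; % is set by controls: 0 for no effect and ±100 for the full control effect; nearly all actives have a fitted effect of over 55% in size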
Outline: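 Steps: plate 2500 lymphoblastoid cells per well; incubate 5 hr at 37 C; add compound across a concentration series and incubate 24 hr at 37 C; add CellTiter-Glo and read luminescence after 30 min at room temperature; fit Hill curves for AC50.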

[11] = Cell Viability - LYMP2-006 (AID 978); conditions: LYMP2-006 lymphoblastoid cell viability, qHTS; series mostly up to 92.2 µM;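 note: cells exposed to compound for 24 hours; % is set by controls: 0 for no effect and ±100 for the full control effect; nearly all actives have a fitted effect of over 60% in size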
Outline: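 Cells are seeded at 2500 per well and rested 5 hr at 37 C. Compounds are added across a concentration series for 24 hr at 37 C, after which ATP is quantified by luciferase luminescence.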

[12] = Cell Viability - LYMP2-010 (AID 981); conditions: LYMP2-010 lymphoblastoid cell viability, qHTS; series mostly up to 92.2 µM;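 note: cells exposed to compound for 24 hours at 37 °C; % is set by controls: 0 for no effect and ±100 for the full control effect; nearly all actives have a fitted effect of over 55% in size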
Outline: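 Acute toxicity is scored as a concentration-dependent loss of cellular ATP in human lymphoblastoid cells after 24 hr compound exposure in complete medium. Tetraoctylammonium bromide is the positive control.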

[13] = qHTS assay for small molecule agonists of retinoid X receptor alpha signaling (AID 588544); conditions: HEK293T RXRa-UAS-bla, beta-lactamase reporter, 18 h; 530 nm emission
[14] = biological target: Thyroid hormone receptor beta (Homo sapiens) (UniProt P10828); experiment: qHTS assay for small molecule antagonists of thyroid hormone receptor beta signaling (AID 588547; active = well fitted inhibition curve with a large enough effect in the signal ratio, with a control signal flat, not every such curve was filed as active; the % refers to the signal ratio;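 note: cells stimulated with 0.4 nM T3 agonist during compound exposure; % is set by controls: 0 for no effect and ±100 for the full control effect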); conditions: TR-UAS-bla HEK293, beta-lactamase ratio, antagonist mode, 18 h
Outline: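 TR-UAS-bla GripTite HEK293 cells in 2% charcoal/dextran FBS medium; compounds 0.59 nM to 92 uM with T3 at 0.4nM final, 18 h at 37 C. Beta-lactamase read by CCF4 fluorescence (460/530 nm); Hill fits gave IC50 and efficacy.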

[15] = qHTS assay for small molecule disruptors of the mitochondrial membrane potential - 1 hr assay (AID 651754; calls by dose curve; note: nearly all actives have a fitted effect of over 35% in size; note: potency is the fitted concentration of half-maximal effect); conditions: series mostly up to 92.2 µM
Outline: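 Steps: seed HepG2 cells and let attach overnight; pin-transfer compound or vehicle; incubate 1 hr at 37C; add Mito-MPS dye for 30 min; read two-channel fluorescence for monomer and aggregate forms.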

[16] = qHTS assay for small molecule disruptors of the mitochondrial membrane potential - 5 hr assay (AID 651755; calls by dose curve; note: nearly all actives have a fitted effect of over 40% in size; note: potency is the fitted concentration of half-maximal effect); conditions: JC-1-type ratio dye; series mostly up to 92.2 µM
Outline: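 HepG2 cells (2,000/well), attached overnight, exposed to compound 5 hr at 37C, then Mito-MPS dye 30 min. Fluorescence read for monomers (490/535 nm) and aggregates (540/590 nm).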

[17] = qHTS assay for small molecule agonists of the antioxidant response element (ARE) signaling pathway measured by Nrf2-dependant transcriptional activity (AID 720636; active = well fitted curve in the direction sought with a large enough effect in the repeat runs; an effect the other way counts as inactive or inconclusive;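 note: HepG2 cells with an ARE-driven luciferase reporter; % of control where 0% means no effect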); conditions: ARE-luc HepG2, Nrf2 luciferase reporter, 16 h; series mostly up to 92.4 µM
Outline: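 Cells: ARE-luc HepG2 with Nrf2-responsive luciferase. Medium contained 1% dialyzed FBS. Compound exposure lasted 16 hr at 37 C and 5% CO2, followed by ONE-Glo luciferase detection.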

[18] = biological target: Nuclear receptor subfamily 1 group I member 2 (Rattus norvegicus) (UniProt Q9R1A7); experiment: qHTS assay for small molecule activators of the rat pregnane X receptor (rPXR) signaling pathway (AID 651751; call rule not given here; note: 0% is about no effect); conditions: rPXR reporter cells, luciferase (One-Glo), 24 h
[19] = Cell Viability - N2a (AID 540); conditions: N2a mouse neuroblastoma cell viability; activity change, negative = cytotoxicity: at 92.2 µM (top of the series);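 note: cells exposed to compound for 40 h at 37 °C; plate controls were DMSO alone for no effect and tamoxifen control for full effect; nearly all actives have a fitted effect of over 45% in size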
Outline: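 First, 1500 N2a cells per well incubate 5 hr at 37 °C; next, compounds are added and incubated 40 hr at 37 °C; finally CellTiter-Glo is added and luminescence read after 20 min, with AC50 derived by Hill modeling.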

[20] = biological target: Thyroid hormone receptor beta (Homo sapiens) (UniProt P10828); experiment: qHTS assay for small molecule agonists of thyroid hormone receptor beta signaling (AID 588545; calls by dose curve;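 note: 0% = DMSO only and 100% = 10 nM T3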); conditions: TR-UAS-bla GripTite HEK 293, beta-lactamase ratio, agonist mode, 18 h; series mostly up to 76.7 µM
Outline: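 Efficacy and EC50 values derive from Hill fits of qHTS titration data, normalized to 10 nM T3 and DMSO-only wells. HEK 293 reporter cells were stimulated for 18 hrs at 37 C, with beta-lactamase activity measured by CCF4 fluorescence.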

Nuclear receptor subfamily 1 group I member 2 (Rattus norvegicus), sequence (Q9R1A7 whole entry, looked up): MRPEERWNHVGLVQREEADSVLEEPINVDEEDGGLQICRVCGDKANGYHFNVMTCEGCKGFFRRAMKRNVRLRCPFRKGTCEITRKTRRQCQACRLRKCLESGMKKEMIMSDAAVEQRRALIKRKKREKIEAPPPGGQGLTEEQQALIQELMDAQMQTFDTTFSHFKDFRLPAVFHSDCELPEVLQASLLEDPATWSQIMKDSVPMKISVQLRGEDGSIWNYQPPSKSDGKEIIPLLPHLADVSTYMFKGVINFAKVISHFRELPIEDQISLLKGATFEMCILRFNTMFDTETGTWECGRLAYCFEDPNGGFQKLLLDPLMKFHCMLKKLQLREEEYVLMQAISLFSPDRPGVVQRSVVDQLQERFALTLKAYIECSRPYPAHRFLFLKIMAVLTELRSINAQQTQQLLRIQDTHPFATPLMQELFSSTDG
Thyroid hormone receptor beta (Homo sapiens), sequence (P10828 whole entry, looked up): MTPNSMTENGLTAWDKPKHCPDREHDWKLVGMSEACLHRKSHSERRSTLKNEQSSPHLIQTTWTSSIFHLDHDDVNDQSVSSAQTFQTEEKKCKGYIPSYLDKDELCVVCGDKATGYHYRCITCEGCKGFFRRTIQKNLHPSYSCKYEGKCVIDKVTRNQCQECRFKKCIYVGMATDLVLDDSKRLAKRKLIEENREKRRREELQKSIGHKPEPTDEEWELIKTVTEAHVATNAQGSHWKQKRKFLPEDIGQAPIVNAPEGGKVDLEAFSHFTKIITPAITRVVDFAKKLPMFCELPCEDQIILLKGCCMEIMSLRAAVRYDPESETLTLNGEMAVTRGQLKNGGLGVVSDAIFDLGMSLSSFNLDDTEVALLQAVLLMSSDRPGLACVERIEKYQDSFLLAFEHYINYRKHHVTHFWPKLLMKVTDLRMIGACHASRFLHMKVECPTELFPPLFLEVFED

Cc1cccnc1
9.82%: max response [13]
inactive: Potency [1] > 92 µM | Potency [2] | Potency [3] | Potency [4] | Potency [5] | Potency [6] | Potency [7] | Potency [8] | Potency [9] | Potency [10] | Potency [11] | Potency [12] | activity change % (negative = inhibition) [14] 13.1% | Potency [15] | Potency [16] | Potency [17] | max response [18] -3.97%

CC(=O)OCc1ccc2c(c1)OCO2
inactive: Potency [1] > 92 µM | activity change, negative = cytotoxicity [19] -15.3% | Potency [2] | Potency [3] | Potency [4] | Potency [5] | Potency [6] | Potency [8] | Potency [9] | Potency [10] | Potency [11] | Potency [12] | Potency [20] | activity change % (negative = inhibition) [14] -11.5% | Potency [15] | Potency [16] | Potency [17] | max response [18] -6.58%
17.8%: max response [13]

CCC(Cl)CC(Cl)C(Cl)C(Cl)C(Cl)C(C)Cl (stereo not drawn)
inactive: Potency [1] > 92 µM | activity change, negative = cytotoxicity [19] -24.5% | Potency [2] | Potency [3] | Potency [4] | Potency [5] | Potency [7] | Potency [8] | Potency [9] | Potency [10] | Potency [11] | Potency [12] | Potency [20] | activity change % (negative = inhibition) [14] -1.45% | Potency [15] | Potency [16] | Potency [17]
-26.2%: max response [13]

CN(C)c1ccc(Cc2ccc(N(C)C)cc2)cc1
inactive: Potency [1] > 92 µM | activity change, negative = cytotoxicity [19] -41% | Potency [3] | Potency [4] | Potency [5] | Potency [6] | Potency [7] | Potency [8] | Potency [9] | Potency [10] | Potency [11] | Potency [12] | Potency [20] | activity change % (negative = inhibition) [14] 1.5% | Potency [17] | max response [18] 1.5% and 4.81%

CC(=O)c1ccc(Cl)c(Cl)c1Cl
inactive: Potency [1] > 92 µM | activity change, negative = cytotoxicity [19] -12.1% | Potency [2] | Potency [3] | Potency [4] | Potency [5] | Potency [6] | Potency [7] | Potency [8] | Potency [9] | Potency [10] | Potency [11] | Potency [12] | activity change % (negative = inhibition) [14] -12.3% | Potency [15] | Potency [16] | Potency [17] | max response [18] -2.86%
-2.84%: max response [13]

CC(C)S
inactive: Potency [1] > 92 µM | activity change, negative = cytotoxicity [19] -5.34% | Potency [2] | Potency [3] | Potency [4] | Potency [5] | Potency [6] | Potency [7] | Potency [8] | Potency [9] | Potency [10] | Potency [11] | Potency [12] | Potency [20] | activity change % (negative = inhibition) [14] 11.8% | Potency [15] | Potency [16] | Potency [17] | max response [18] -6.45%
-9.69%: max response [13]

Cc1ccc2ccc3cccc4ccc1c2c34
inactive: Potency [1] > 92 µM | activity change, negative = cytotoxicity [19] -16.7% | Potency [2] | Potency [3] | Potency [4] | Potency [5] | Potency [7] | Potency [8] | Potency [9] | Potency [10] | Potency [11] | Potency [12] | Potency [20] | activity change % (negative = inhibition) [14] 1.52% | max response [18] 10%
-15.6%: max response [13]

c1ccc2ncccc2c1
5.03%: max response [13]
inactive: Potency [1] > 92 µM | activity change, negative = cytotoxicity [19] -5.79% | Potency [2] | Potency [3] | Potency [4] | Potency [5] | Potency [6] | Potency [7] | Potency [8] | Potency [9] | Potency [10] | Potency [11] | Potency [12] | Potency [20] | activity change % (negative = inhibition) [14] 3.38% | Potency [15] | Potency [16] | Potency [17] | max response [18] 5.68%

CCCC(=O)OC(=O)CCC
inactive: Potency [1] > 92 µM | activity change, negative = cytotoxicity [19] -12.9% | Potency [2] | Potency [3] | Potency [4] | Potency [5] | Potency [6] | Potency [8] | Potency [9] | Potency [10] | Potency [11] | Potency [20] | activity change % (negative = inhibition) [14] 18.6% and 0.261% | Potency [15] | Potency [16] | Potency [17] | max response [18] -1.94% and 0.492%
16.4% and -19.3%: max response [13]

Nc1cc([N+](=O)[O-])ccc1O
active: Potency [15] 29.8 µM | Potency [16] 29.8 µM
inactive: Potency [1] > 92 µM | Potency [2] | Potency [3] | Potency [4] | Potency [5] | Potency [6] | Potency [7] | Potency [8] | Potency [9] | Potency [10] | Potency [11] | Potency [12] | Potency [20] | activity change % (negative = inhibition) [14] 11.2% and 4.34% | max response [18] 5.65% and 2.03%
-3.91% and 2.48%: max response [13]

COc1ccc([N+](=O)[O-])cc1N
-3.38% and -0.384%: max response [13]
inactive: Potency [1] > 92 µM | Potency [2] | Potency [3] | Potency [4] | Potency [5] | Potency [6] | Potency [8] | Potency [9] | Potency [10] | Potency [11] | Potency [12] | Potency [20] | activity change % (negative = inhibition) [14] -27.9% | Potency [15] | Potency [16] | Potency [17]

O=[N+]([O-])c1ccc(F)cc1F
0.464%: max response [13]
active: Potency [4] 50.1 µM
inactive: Potency [1] > 92 µM | activity change, negative = cytotoxicity [19] -8.79% | Potency [2] | Potency [3] | Potency [5] | Potency [6] | Potency [7] | Potency [8] | Potency [9] | Potency [10] | Potency [11] | Potency [20] | activity change % (negative = inhibition) [14] 0.277% | Potency [15] | Potency [16] | Potency [17] | max response [18] 0.993%

c1ccncc1
1.38%: max response [13]
inactive: Potency [1] > 92 µM | activity change, negative = cytotoxicity [19] -3.08% | Potency [2] | Potency [3] | Potency [4] | Potency [5] | Potency [6] | Potency [7] | Potency [8] | Potency [9] | Potency [10] | Potency [11] | Potency [12] | Potency [20] | activity change % (negative = inhibition) [14] -8.3% | Potency [15] | Potency [16] | Potency [17] | max response [18] 3.74%
